Laboratory results from PMC4336329 (PLoS ONE, 2015).
Out of some 310,000 compounds screened, about 14,000 (4.5%) showed an effect of 50% or more. The effect is printed as a negative number. This excerpt belongs to a sample that is enriched for strong results.

target: human ether-à-go-go-related gene (hERG) potassium channel (human, UniProt Q12809); assay: primary screen, population patch clamp on CHO cells stably expressing hERG; higher = less effect of the substance
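Further: peak tail current of the secondary pulse compared with the same well before compound.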

human ether-à-go-go-related gene (hERG) potassium channel, sequence (Q12809 whole entry, looked up): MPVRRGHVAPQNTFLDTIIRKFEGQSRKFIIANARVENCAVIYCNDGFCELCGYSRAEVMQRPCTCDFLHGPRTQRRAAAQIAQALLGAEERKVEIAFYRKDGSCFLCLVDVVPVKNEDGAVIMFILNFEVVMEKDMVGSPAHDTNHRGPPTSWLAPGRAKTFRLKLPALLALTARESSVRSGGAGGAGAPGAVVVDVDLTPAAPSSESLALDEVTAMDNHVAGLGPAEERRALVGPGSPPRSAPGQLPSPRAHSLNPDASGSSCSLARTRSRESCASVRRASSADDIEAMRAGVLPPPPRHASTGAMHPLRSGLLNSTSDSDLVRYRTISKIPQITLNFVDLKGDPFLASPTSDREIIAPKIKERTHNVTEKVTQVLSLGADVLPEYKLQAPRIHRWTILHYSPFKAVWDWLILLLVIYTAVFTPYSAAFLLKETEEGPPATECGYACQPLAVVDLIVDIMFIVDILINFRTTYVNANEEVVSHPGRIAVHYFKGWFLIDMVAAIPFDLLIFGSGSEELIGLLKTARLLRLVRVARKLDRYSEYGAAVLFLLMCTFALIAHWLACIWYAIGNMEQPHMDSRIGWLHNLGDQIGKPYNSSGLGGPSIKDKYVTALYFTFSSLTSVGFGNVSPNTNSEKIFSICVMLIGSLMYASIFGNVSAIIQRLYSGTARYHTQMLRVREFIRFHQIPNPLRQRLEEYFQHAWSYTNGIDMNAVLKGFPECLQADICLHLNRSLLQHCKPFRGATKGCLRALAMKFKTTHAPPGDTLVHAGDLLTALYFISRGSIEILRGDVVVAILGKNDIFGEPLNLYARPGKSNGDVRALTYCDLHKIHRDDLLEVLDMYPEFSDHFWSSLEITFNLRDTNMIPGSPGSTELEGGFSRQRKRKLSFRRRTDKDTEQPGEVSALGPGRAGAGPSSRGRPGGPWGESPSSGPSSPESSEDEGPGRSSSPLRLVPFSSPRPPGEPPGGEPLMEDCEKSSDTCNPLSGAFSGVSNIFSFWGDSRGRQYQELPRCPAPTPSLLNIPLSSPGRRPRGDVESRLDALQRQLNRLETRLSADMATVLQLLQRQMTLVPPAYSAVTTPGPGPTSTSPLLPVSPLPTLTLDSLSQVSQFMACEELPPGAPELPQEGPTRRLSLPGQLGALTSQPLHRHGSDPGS

Compound | hERG current change (%, negative = inhibition) at 10uM [%]
CSC1=N/C(=C\c2ccccc2F)C(=O)S1 | -3.24
COc1ccccc1CCC(=O)OCC(=O)c1c(N)n(CC(C)C)c(=O)n(C)c1=O | -70.3
O=C(NC(Cc1ccccc1)C(=O)O)/C(=C/c1ccc([N+](=O)[O-])cc1)NC(=O)c1ccco1 (stereo not shown) | 12.6
O=C(NCc1cccnc1)c1cccnc1-c1nc2ccccc2s1 | -14
CCC1CCCCN1CCCNC(=O)c1ccc(CS(=O)(=O)c2ccc(Br)cc2)o1 (stereo not shown) | -56.7
COc1cccc(CC2(CO)CCCN(Cc3cn[nH]c3-c3cc(C)ccc3C)C2)c1 (stereo not shown) | -59.2
CC(=O)N1CCN(C(=O)c2oc3ccccc3c2C)CC1 | 8.84
O=C(N/C(=C/c1ccc(Br)cc1)C(=O)N1CCOCC1)c1ccco1 | -24.1
CCn1c(CCCNC(=O)c2ccc(F)cc2)nc2ccccc21 | -41.3
Cc1ccc(C(=O)OCc2cn(-c3ccccc3)nn2)cc1 | -7.92
CCc1ccc(N2CC(C(=O)Nc3ccc(C)c(S(=O)(=O)N4CCOCC4)c3)CC2=O)cc1 (stereo not shown) | -34.6
CCOc1ccc(C2=Nn3cnnc3SC2)cc1 | -14.8
Cc1nc(COC(=O)c2c(C)nn(-c3ccccc3)c2C)cs1 | -2.05
O=C1CCC(C(=O)N2CCCCCC2)CN1CCc1ccc(Cl)cc1 (stereo not shown) | -28.9
CSc1nc(-c2ccccc2)nn1S(=O)(=O)c1ccccc1 | 7
CN(CC(=O)Nc1ccc(F)c(F)c1F)C(=O)c1ccc(-n2cncn2)cc1 | -63.8
Cc1ccccc1S(=O)(=O)Cc1ccc(C(=O)NCCCN(C)Cc2ccccc2)o1 | -56.2
CC1CC(C)CN(S(=O)(=O)c2ccc(NC(=S)NC(=O)c3ccccc3)cc2)C1 (stereo not shown) | 8.01
COC(=O)c1cccc(NC(=S)N2CCN(c3ccccc3F)CC2)c1 | 5.71
Cc1nc(-c2ccc(S(=O)(=O)N3CCOCC3)cc2)cs1 | 12.8
CCCCn1c(NCc2ccc3c(c2)OCO3)nc2ccccc21 | -61
O=S(=O)(c1ccc(Oc2ccc(S(=O)(=O)N3CCOCC3)cc2)cc1)N1CCOCC1 | 9.29
c1ccc(CCNc2nc(-c3ccccn3)nc3ccccc23)cc1 | -78.6
COc1ccc(C(=O)NCC(=O)N2CCN(C(=O)c3ccco3)CC2)cc1 | -13.7
Cc1cccc(C)c1NC(=O)CN(C)C(=O)c1ccc(-n2cncn2)c([N+](=O)[O-])c1 | -6.43

Compound | hERG current change (%, negative = inhibition) at 10uM [%]
O=C(NCCN1CCOCC1)c1ccc(Cl)nc1Cl | -2.02
O=C(C1CCN(S(=O)(=O)c2cccc3nsnc23)CC1)N1CCCCC1 | 2.03
O=S(=O)(Nc1cccnc1)c1cc(Cl)ccc1Cl | 9.51
CC1=C(/C=C/c2ccccc2)CCN(C)C1.Cl | -24.6
O=C1CCc2cc(S(=O)(=O)NCCCC(=O)N3CCN(Cc4ccc5c(c4)OCO5)CC3)ccc2N1 | -0.149
Cc1ccccc1NC(=O)c1cccc2nc3ccccc3nc12 | 13.8
COc1cc(/C=C/C(=O)O)ccc1OCc1ccc([N+](=O)[O-])cc1 | 21.8
C=CCn1c(COc2cccc3ccc(C)nc23)nnc1SCC(=O)OC | -0.175
O=C(c1cc([N+](=O)[O-])cc([N+](=O)[O-])c1)N1CCN(Cc2ccc3c(c2)OCO3)CC1 | -58.2
CCOC(=O)C1=C(CN2CCC(C)CC2)NC(=O)NC1c1ccc(Cl)cc1 (stereo not shown) | -37.6
Cn1cc(C(=O)c2ccc(Cl)cc2Cl)cc1C(=O)N/N=C(\N)COc1cccc(C(F)(F)F)c1 | -4.61
COc1ccc(Cn2c(-c3ccco3)nc3c(c(=O)c4ccccc4n3C)c2=O)cc1 | -35.3
CCCC(O)(CCN1CCOCC1)c1ccc(Br)cc1.Cl (stereo not shown) | -20.7
COc1ccc(-n2c(Cc3cccn3C)nnc2SCC(=O)Nc2ccc(F)cc2F)cc1 | -57.4
Cc1c(C(=O)NC2CCN(Cc3ccccc3)C2)oc2c(Cl)cccc12 (stereo not shown) | -71.8
C=CCN(CC=C)C(=O)C1CCN(Cc2ccc(OCc3ccccc3)cc2)CC1.O=C(O)C(=O)O | -68
C[C@H](NC(=O)C1CCN(S(=O)(=O)c2ccccc2)CC1)C(=O)NCc1cccc(C(F)(F)F)c1 | -2.33
COc1ccc(-c2ccc(=O)n(Cc3ccccc3)n2)cc1 | -5.74
NC(=O)C1CCN(C(=O)Cc2ccc(-c3ccccc3)cc2)CC1 | 1.65
COc1ccc(C2/C(=C(/O)c3ccc(C)cc3)C(=O)C(=O)N2CC2CCCO2)cc1OC (stereo not shown) | 20.8
Cc1ccc(N2C(=O)N(CC(=O)NC(c3ccccc3)c3ccccc3)C(=O)C2C)cc1 (stereo not shown) | -32.6
CCOC(=O)C1C(c2ccc(Cl)cc2)NC(=S)NC1(O)C(F)(F)F (stereo not shown) | 16.7
Cc1ccsc1-c1nc(CN2CCCC2c2ccc(F)cc2)c(C)o1 (stereo not shown) | 24.9
COc1ccc(CN2CCn3ncc(C(=O)Nc4cccc(C)c4)c3C2=O)cc1 | 6.5
